# NALP3 yeast inh = NALP3 inflammasome inhibitors in reconstituted yeast, primary screen, luminescence, uHTS. Yeast reconstituted NLRP3/ASC/caspase-1, beta-gal luminescence, 24 h. inhibition, % at 10 µM. hit rate 0.39% among 330,000. AID 2825, 2010;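 active = inhibition of 50% or more; inactive = inhibition below 50%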;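 note: plate controls were induced DMSO wells for no effect and uninduced yeast grown without galactose for full effect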
# tim23-1 inh = growth inhibitors of tim23-1 mutant yeast, primary screen, luminescence, uHTS. S. cerevisiae tim23-1 growth, BacTiter-Glo luminescence, 24 h. inhibition, % at 20 µM. hit rate 1.3% among 330,000. AID 463212, 2010;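 active = growth inhibition of the mutant yeast at or above 50%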;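 note: temperature-sensitive mutant grown at 25 °C; plate controls were DMSO-treated mutant yeast for no effect and medium wells lacking yeast for full effect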
# SKKanGAS inh = S. pyogenes SKKanGAS growth inhibitors in kanamycin, primary screen, streptokinase expression inhibitor project, SKKanGAS strain, BacTiter-Glo luminescence; 6 h; inhibition, % at 7.5 µM; hit rate 1.3% among 300,000; AID 1662, 2009;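 active = mean replicate score, as percent of positive control median, at least 50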;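 note: strain carries kanamycin resistance gene driven by streptokinase promoter and grows in 40 µg/ml kanamycin; loss of luminescence reflects streptokinase promoter inhibition or plain growth inhibition; 0% = median of DMSO wells and 100% = positive control at its reference dose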
# tim10-1 inh = growth inhibitors of tim10-1 mutant yeast, primary screen, luminescence, uHTS. S. cerevisiae tim10-1 ts strain growth, BacTiter-Glo, 24 h. inhibition, % at 20 µM. hit rate 2.2% among 330,000. AID 463190, 2010;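 active = inhibition of at least 40%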;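 note: mutant grown at 25 °C; 0% = DMSO wells with yeast and 100% = wells holding no yeast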
# TIM10 inh = growth inhibitors of isogenic TIM10 control yeast, primary screen, counter-screen for tim10-1 yeast inhibitor project, luminescence, uHTS. S. cerevisiae TIM10 strain growth, BacTiter-Glo luminescence, 24 h. hit rate 1.4% among 330,000. inhibition, % at 10 µM;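 active = inhibition of 40% or more at the single tested concentration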;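 note: wild-type TIM10 isogenic control strain grown at permissive 25 °C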
# tim10-1 conf = growth inhibitors of tim10-1 mutant yeast, confirmation, single concentration, luminescence, S. cerevisiae; shares compounds with tim10-1 inh; S. cerevisiae tim10-1 ts strain growth, BacTiter-Glo, 24 h; inhibition, % at 20 µM; hit rate 56% among 7,400; AID 463213, 2010;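 active = inhibition of yeast growth at or above a set limit in either of two repeat tests at 20 µM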;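 note: tim10-1 mutant grown at permissive 25 °C to find synthetic lethal compounds; 0% = DMSO yeast wells and 100% = medium wells without yeast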
# * = called active by the depositor; . = no result shown. Most compounds without a hit are left out; they make up all but 4.6% or so of the library.
SMILES,NALP3 yeast inh,tim23-1 inh,SKKanGAS inh,tim10-1 inh,TIM10 inh,tim10-1 conf
Cc1cccc(/C=N/NC(=O)c2ccc(NC(=O)c3ccc(Cl)cc3)cc2)n1,19,19,8,96*,7,-8
CNC(=S)N/N=C(\C)c1ccc2c(c1)OCCO2,9,10,-4,16,19,.
N/N=C1\CCCc2c1[nH]c1ccc([N+](=O)[O-])cc21,-1,-11,41,18,10,.
CCOC(=O)c1c2c(n(C)c1COC)C(=O)C(=O)c1ccc(Br)cc1-2,12,41,88*,48*,6,13
O=C(NCCN1CCOCC1)c1ccc(Cl)c([N+](=O)[O-])c1,22,-12,9,-16,-5,.
Cc1ccc(C)c(S(=O)(=O)N2CCC(c3nc4c(nnn4Cc4ccc5c(c4)OCCO5)c(=O)[nH]3)CC2)c1,11,5,34,-4,7,.
COc1cccc(NC(=O)CSc2c3c(nc4ccccc24)CCCC3)c1,3,34,-6,43*,31,26
CCOc1ccc(N2C(=O)CC(N3CCN(c4ccc(Cl)cc4)CC3)C2=O)cc1 (configuration not stated),17,16,2,45*,2,24
CCOc1ccc(/C=C2/C(=O)N(c3ccc(OC)cc3)C(=S)N2CC(=O)OC)cc1OCC,15,40,1,41*,31,30
CCCc1cc(-c2n[nH]c(=S)n2-c2cccc(C)c2)cs1,18,49,-7,46*,28,39*
Cc1cc(NC(=O)CSc2nc(CC(C)(C)C)nc3c2c(=O)n(C)c(=O)n3C)no1,5,18,0,9,4,.
Cc1cccc(-n2c(O)c(C=Nc3cccc(O)c3)c3ccccc3c2=O)n1,-12,16,6,-5,10,.
O=C(OCC(=O)N1CCCc2ccccc21)c1ccc(Br)o1,0,4,-1,21,-12,.
Cc1ccc(NC(=O)/C(C#N)=C/c2ccccc2C(F)(F)F)cc1,5,13,-3,34,30,.
COC(=O)c1ccc(N2CCN(C(=O)C3CC3)CC2)c([N+](=O)[O-])c1,5,1,-1,12,-10,.
COc1ccc(S(=O)(=O)NCC(=O)N(CC(=O)NCc2ccco2)Cc2ccc(F)cc2)cc1,3,5,-3,-14,6,.
Cc1ccc(S(=O)(=O)N2CCN(c3cc4c(cc3[N+](=O)[O-])n(C)c(=O)n4C)CC2)cc1,17,37,0,43*,26,21
CC1=NOC(=O)/C1=C\c1ccc(-c2ccc(Br)cc2)o1,.,.,20,.,.,.
C=CCn1cnnc1SCC(=O)Nc1cccnc1Cl,3,1,.,2,-5,.
CC(C)(C)C1CCc2onc(C(=O)Nc3ccc(F)cc3F)c2C1 (configuration not stated),5,41,1,41*,15,27
OC(c1cccc(OCc2ccccc2)c1)c1nnc(-c2ccccc2)o1 (configuration not stated),-5,17,17,44*,16,28
O=C(c1cc2c(s1)CCCC2)N1CCN(S(=O)(=O)c2ccccc2C(F)(F)F)CC1,13,35,-24,41*,13,29
COc1ccc(Cl)cc1NC(=O)C(C)OC(=O)Cn1cc(C(F)(F)F)ccc1=O (configuration not stated),16,15,.,13,15,.
Cc1cc(C)c(-c2c(O)c3cccc4c3n(c2=O)CCC4)c(C)c1,21,47,-1,47*,15,26
COc1ccc(CN2C(=O)[C@@H]3Cc4c([nH]c5ccccc45)C(C)(C)N3C2=O)cc1,9,43,5,44*,27,22
O=C(NC(=S)Nc1ccc(Cl)cn1)C12CC3CC(CC(C3)C1)C2,-10,24,22,40*,31,14

# Compound activity deposited in PubChem by several laboratories.
